Results filed as inconclusive are left out. Where a call stands in place of a potency, no number is given. Active and inactive are the calls of the source. Calls follow the shape of the dose curve; as a rule, active = well fitted inhibition curve with a large enough effect; inconclusive = small, poorly fitted or top-dose-only effect; inactive = flat fitted curve, though single readings scatter.
Test: qHTS for Inhibitors of Plasmodium falciparum (DD2) proliferation (AID 504314)
Conditions: P. falciparum Dd2 in erythrocytes, SYBR Green growth, 72 h; series mostly up to 1.12 µM
Procedure, shortened: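 Erythrocytes infected with P. falciparum (0.3% parasitemia, 2.5% hematocrit final) were incubated with compounds for 72 h at 37C, 5% CO2. Parasite DNA was detected by SYBR Green I fluorescence after saponin/Triton lysis, normalized to artemisinin (0.29 uM) and DMSO controls.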
Potency is read from the fitted curve at half-maximal effect.

Row | SMILES | Potency
1 | CC(CCN1CCCc2nc(C)c(C)cc21)=NO[C@H](C)c1cn([C@@H]2COC[C@@H]2O)nn1 | inactive
2 | CCN1C(=O)N[C@@H](CCc2ccccc2)C(C(=O)OC)=C1C | inactive
3 | COC(=O)N1C2=C(c3ccccc3[C@@H]1CC(=O)Nc1ccc3cc4ccccc4cc3c1)[C@@H]1C(=O)N(c3ccccc3)C(=O)[C@@H]1[C@H](C)C2 | inactive
4 | CC1(OC(=O)CCc2ccccc2)C(=O)C=C2C=C(c3ccc(C#N)cc3)N(CCN3CCOCC3)C=C2C1=O (stereo not given) | inactive
5 | CCN1C(=O)N[C@@H](c2ccc(Br)cc2)C(C(C)=O)=C1C | inactive
6 | CCN1C(=O)N[C@@H](c2ccco2)C(C(=O)OC)=C1C | inactive
7 | COC(=O)CCCC1=CC2=C(c3ccccc3)C(=O)C(C)(OC(=O)C3CCCC3)C(=O)C2=CN1CC1CC1 (stereo not given) | inactive
8 | COC(=O)[C@@H]1[C@@H](C)N(Cc2ccccc2)C(=O)N[C@H]1c1ccccc1 | inactive
9 | CCCCC1=CC2=CC(=O)C(C)(OC(=O)CC)C(=O)C2=CN1CCCOC(C)C (stereo not given) | inactive
10 | COC(=O)[C@@H]1[C@H](CCc2ccccc2)NC(=O)N(Cc2ccccc2)[C@H]1C | inactive
11 | CCOC(=O)CN1C(=O)N[C@@H](c2ccccc2)[C@H](C(=O)OC)[C@H]1C | inactive
12 | CCC(=O)OC1(C)C(=O)C=C2C=C(CCCCNC(=O)OC(C)(C)C)OC=C2C1=O (stereo not given) | inactive
13 | COC(=O)C1=C(C(=O)OC)[C@@H]2N(C)c3ccccc3[C@@]23C[C@@H](C(=O)OC)N(C(=O)CC(C)C)C3=N1 | inactive
14 | C=C(C(C)=O)C(O)C=Cc1ccco1 (stereo not given) | inactive
15 | COC(=O)CCC(=O)OC1(C)C(=O)C=C2C=C(C3CC3)N(Cc3ccccc3)C=C2C1=O (stereo not given) | inactive
16 | CCN1C(=O)N[C@@H](c2cccc(C(F)(F)F)c2)C(C(C)=O)=C1C | inactive
17 | C=CCN1C=C2C(=O)C(C)(OC(=O)C3CCCC3)C(=O)C(c3ccccc3)=C2C=C1CCCC(=O)OC (stereo not given) | inactive
18 | CC(=O)Nc1ccc(S(=O)(=O)N2CCc3nc(COc4ccccc4)c4c(c3C2)CO[C@@H](C)C4)cc1 | inactive
19 | COC(=O)C1=C(C(=O)OC)[C@@H]2N(C)c3ccccc3[C@@]23C[C@@H](C(=O)OC)N(C(=O)COCc2ccccc2)C3=N1 | inactive
20 | COC(=O)CCCC1=CC2=C(c3ccccc3)C(=O)C(C)(OC(=O)C3CCCC3)C(=O)C2=CN1C1CC1 (stereo not given) | inactive

Row | SMILES | Potency
21 | COC/C=C/C1=CC2=CC(=O)C(C)(OC(=O)c3cnc4ccccc4n3)C(=O)C2=CN1Cc1ccc(OC)cc1 (stereo not given) | inactive
22 | COC(=O)CCCC1=CC2=CC(=O)C(C)(OC(=O)c3cccs3)C(=O)C2=CN1c1cccc(C#N)c1 (stereo not given) | inactive
23 | CCCCC1=CC2=C(c3ccco3)C(=O)C(C)(OC(=O)c3ccc(OC)cc3)C(=O)C2=CN1CCCCO (stereo not given) | inactive
24 | COC(=O)C1=C(C)N(Cc2ccccc2)C(=O)N[C@H]1c1cccc(F)c1 | inactive
25 | CCN1C(=O)N[C@@H](c2ccccc2)[C@H](C(C)=O)[C@H]1C | inactive
26 | C=CCOC(=O)N[C@H](C(C(=O)OC)=C(C)NCc1ccccc1)c1cccc(F)c1 | inactive
27 | C=CCOC(=O)N[C@@H](c1ccc(Br)cc1)C(C(C)=O)C(C)=O | inactive
28 | CCN1C(=O)N[C@@H](c2ccccc2)C(C(=O)OC)=C1C | inactive
29 | COc1cccc(CC(=O)N2CCc3nc(-c4ccccc4)c4c(c3C2)CO[C@@H](C)C4)c1 | inactive
30 | COCCN1C(=O)N[C@@H](c2cccs2)C(C(C)=O)=C1C | inactive
31 | CC[C@@H](C)CN1C(=O)N[C@@H](CCc2ccccc2)C(C(C)=O)=C1C | inactive
32 | CC#CCN1c2ccccc2[C@]23C[C@@H](C(=O)OC)N(S(=O)(=O)c4ccc(Br)cc4)C2=NC(C(=O)OC)=C(C(=O)OC)[C@H]13 | inactive
33 | COC(=O)CCC(=O)OC1(C)C(=O)C2=CN(Cc3ccc4c(c3)OCO4)C(c3ccc(OC)cc3)=CC2=C(Br)C1=O (stereo not given) | inactive
34 | CCN1C(=O)N[C@@H](c2cccc(C(F)(F)F)c2)[C@@H](C(=O)OC)[C@H]1C | inactive
35 | COC(=O)C1=C(C(=O)OC)[C@@H]2N(C)c3ccccc3[C@@]23C[C@@H](C(=O)OC)N(S(=O)(=O)c2ccc(Br)cc2)C3=N1 | inactive
36 | COCCN1C(=O)N[C@@H](c2cccc(C(F)(F)F)c2)[C@@H](C(=O)OC)[C@H]1C | inactive
37 | COC/C=C/C1=CC2=CC(=O)C(C)(OC(=O)c3cnc4ccccc4n3)C(=O)C2=CN1c1cccc(C#N)c1 (stereo not given) | inactive
38 | CC1(C)O[C@@H](C(O)(c2cc(F)c(F)c(F)c2)c2cc(F)c(F)c(F)c2)[C@H](C(O)(c2cc(F)c(F)c(F)c2)c2cc(F)c(F)c(F)c2)O1 | 671 nM (active)
39 | CCCCc1nc2c(c3c1C[C@H](C)OC3)CN(C(=O)NCc1ccco1)CC2 | inactive
40 | C[C@H]1Cc2c(-c3ccccc3)nc3c(c2CO1)CN(C(=O)c1ccco1)CC3 | inactive

Source: PubChem BioAssay (NCATS)
